Measurements taken from PubChem BioAssay (NCATS).
Records with an inconclusive call do not appear. Activity calls are given as the source filed them. Calls follow the shape of the dose curve; as a rule, active = well fitted curve in the direction sought with a large enough effect; inconclusive = small, poorly fitted or top-dose-only effect, or another doubt; inactive = no such curve, though single readings can be large; an effect the other way counts as inactive or inconclusive.

system: not listed separately; test: Confirmatory screen NINDS Rhodamine qHTS for Zika virus inhibitors (AID 1347161); conditions: purified enzyme assay, Rhodamine110 substrate fluorescence, 15 min; series mostly up to 22.2 µM; activity change, negative = inhibition: at the top concentration; also: nearly all actives have a fitted effect of over 60% in size; also: potency is read from the fitted curve at half-maximal effect;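 as to activity change, negative = inhibition: purified Zika NS2B-NS3 protease with linked NS2B cofactor domain and Rhodamine110 peptide substrate; plate controls were no-inhibitor control for no effect and no-enzyme control for full effect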
How it was run: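 qHTS dose-response: 25 nM linked protease, pH 8.0 Tris/Tween buffer, cpd titration, 15 min RT preinc, 1.5 microM Rhod110 peptide, 15 min reaction (~15% conversion), Ex480/Em540; 4-parameter Hill fit.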

| Structure (SMILES) | Potency | activity change, negative = inhibition |
| --- | --- | --- |
| CCOC(=O)Cn1cccc1-c1nc(-c2ccc(OC)cc2)c(-c2ccc(OC)cc2)s1 | 11.1 µM (active) |  |
| O=C(Nc1ccc(S(=O)(=O)N2CCOCC2)cc1)c1cc(Cl)ccc1NS(=O)(=O)c1ccc(Cl)s1 | 1.75 µM (active) |  |
| CCC(=O)O[C@H]1[C@H](O[C@@H]2[C@@H](C)[C@H](O[C@H]3C[C@@](C)(OC)[C@@H](O)[C@H](C)O3)[C@@H](C)C(=O)O[C@H](CC)[C@@](C)(O)[C@H](O)[C@@H](C)C(=O)[C@H](C)C[C@@]2(C)O)O[C@H](C)C[C@@H]1N(C)C | 2.78 µM (active) |  |
| O=C(CCCCC(=O)Nc1c(I)cc(I)c(C(=O)O)c1I)Nc1c(I)cc(I)c(C(=O)O)c1I |  | 1.64% (inactive) |
| O=C(COCCOCCOCC(=O)Nc1c(I)cc(I)c(C(=O)O)c1I)Nc1c(I)cc(I)c(C(=O)O)c1I |  | -4.46% [at 114 µM] (inactive) |

system: Zika virus NS2B-NS3 protease (linked); test: 384 well plate NINDS AMC confirmatory qHTS for Zika virus inhibitors (AID 1347163); conditions: Recombinant NS2B-NS3 protease, Ac-VKTGKR-AMC fluorescence; series mostly up to 100 µM; activity change, negative = inhibition: at the top concentration; also: nearly all actives have a fitted effect of over 50% in size; also: potency is read from the fitted curve at half-maximal effect;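 as to activity change, negative = inhibition: fluorescence of AMC released from Ac-VKTGKR-AMC peptide cleaved by the protease; top concentration of the series differs between compounds; 0% = no-inhibitor control and -100% = no-enzyme control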
How it was run: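 Linked NS2B-NS3 protease (final 5 nM, 30 nM or 60 nM) was preincubated with compounds (final up to 1 mM) for ~15 minutes. Ac-VKTGKR-AMC substrate (final 30 microM) then reacted for 25 minutes at room temperature in the dark. Fluorescence (ex 355/em 460 nm) was normalized to no-enzyme and no-inhibitor controls.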

| Structure (SMILES) | activity change, negative = inhibition | Potency |
| --- | --- | --- |
| CCOC(=O)Cn1cccc1-c1nc(-c2ccc(OC)cc2)c(-c2ccc(OC)cc2)s1 | 853% (inactive) |  |
| O=C(Nc1ccc(S(=O)(=O)N2CCOCC2)cc1)c1cc(Cl)ccc1NS(=O)(=O)c1ccc(Cl)s1 | 548% (inactive) |  |
| CCC(=O)O[C@H]1[C@H](O[C@@H]2[C@@H](C)[C@H](O[C@H]3C[C@@](C)(OC)[C@@H](O)[C@H](C)O3)[C@@H](C)C(=O)O[C@H](CC)[C@@](C)(O)[C@H](O)[C@@H](C)C(=O)[C@H](C)C[C@@]2(C)O)O[C@H](C)C[C@@H]1N(C)C |  | 355 µM (active) |

system: Zika virus NS2B-NS3 protease (linked construct); test: 384 well plate NINDS Rhodamine confirmatory qHTS for Zika virus inhibitors (AID 1347164); conditions: rhodamine-110 peptide substrate fluorescence; also: potency is read from the fitted curve at half-maximal effect; nearly all actives have a fitted effect of over 65% in size
Excerpt: Description: Assay Submitters (PI): Avindra Nath, Ph.D., National Institute of Neurological Disorders and Stroke (NINDS), Bethesda, MD Radhakrishnan Padmanabhan, Ph.D., Georgetown University (GU), Washington D.C. Zika Virus causes congenital defects, including microcephaly and is associated with Guillain-Barre syndrome, eningoencephalitis and myelitis in infected adult. […] Using a target-based approach, we hope to establish a screening paradigm to uncover novel, cell-active NS2B-NS3 protease (Zika Virus) specific inhibitors from NCATS' collection of small molecules using qHTS. […] Four assay panel was created to identify potential Zika Virus inhibitors. Namely, (1) GU unlinked NS2B-NS3 AMC tagged protease qHTS, (2) GU unlinked NS2B-NS3 Rhodamine tagged protease qHTS, (3) NINDS linked NS2B-NS3 AMC tagged protease qHTS, (4) NINDS linked NS2B-NS3 Rhodamine tagged protease qHTS. Active compounds are validated using a secondary assay in 384 well plate format. Early Translation Branch (ETB) National Center for Advancing Translational Sciences (NCATS), Rockville, MD National Institute of Health (NIH), Bethesda, Maryland
384-well NINDS Rhodamine Assay: The protease was diluted to 7.5 nM, 40.9 nM, or 82 nM in assay buffer and dispensed into a 96-well PCR plate (Applied Biosystems); 20 or 22 microL was transferred to a black 384-well assay plate (final protease concentration of 5 nM, 30 nM, or 60 nM, respectively). Compounds (3 microL, 1 microM - 10 mM, DMSO) were diluted and transferred to the assay plate (final concentrations ranged from 100 nM to 1 mM). Compounds were incubated with protease for ~15 minutes. The substrate, Rhodamine 110 (Ac-LKRR-Rd; Genscript), was dissolved in DMSO to a concentration of 6 mM and further diluted into assay buffer to a working concentration of 180 microM, then dispensed into a 384-well preparation plate (Eppendorf). A multichannel repeat pipettor was used to add 3 or 5 microL of substrate to the assay plate to give a final concentration of 10 microM. The plate was incubated in the dark at room temperature. After 25 minutes, the fluorescence intensity (excitation: 485 nm, emission: 538 nm) was measured and normalized to no-enzyme and no-inhibitor controls. Aprotinin39 (VWR) was used as an intraplate control.

| Structure (SMILES) | Potency |
| --- | --- |
| CCOC(=O)Cn1cccc1-c1nc(-c2ccc(OC)cc2)c(-c2ccc(OC)cc2)s1 | 0.398 µM (active) |
| O=C(Nc1ccc(S(=O)(=O)N2CCOCC2)cc1)c1cc(Cl)ccc1NS(=O)(=O)c1ccc(Cl)s1 | 10 µM (active) |
| CCC(=O)O[C@H]1[C@H](O[C@@H]2[C@@H](C)[C@H](O[C@H]3C[C@@](C)(OC)[C@@H](O)[C@H](C)O3)[C@@H](C)C(=O)O[C@H](CC)[C@@](C)(O)[C@H](O)[C@@H](C)C(=O)[C@H](C)C[C@@]2(C)O)O[C@H](C)C[C@@H]1N(C)C | 63.1 µM (active) |

biological target: Lysine-specific demethylase 5B (Homo sapiens) (UniProt Q9UGL1); test: Optimization screen for KDM5B Histone Demethylases FDH coupled qHTS against the LOPAC library (AID 1347166); conditions: KDM5B demethylation, FDH-coupled NADH fluorescence (FDH is formaldehyde dehydrogenase); series mostly up to 57.5 µM; activity, negative = inhibition: at the top concentration; also: 0% is about no effect
Sequence (Q9UGL1 whole entry, looked up): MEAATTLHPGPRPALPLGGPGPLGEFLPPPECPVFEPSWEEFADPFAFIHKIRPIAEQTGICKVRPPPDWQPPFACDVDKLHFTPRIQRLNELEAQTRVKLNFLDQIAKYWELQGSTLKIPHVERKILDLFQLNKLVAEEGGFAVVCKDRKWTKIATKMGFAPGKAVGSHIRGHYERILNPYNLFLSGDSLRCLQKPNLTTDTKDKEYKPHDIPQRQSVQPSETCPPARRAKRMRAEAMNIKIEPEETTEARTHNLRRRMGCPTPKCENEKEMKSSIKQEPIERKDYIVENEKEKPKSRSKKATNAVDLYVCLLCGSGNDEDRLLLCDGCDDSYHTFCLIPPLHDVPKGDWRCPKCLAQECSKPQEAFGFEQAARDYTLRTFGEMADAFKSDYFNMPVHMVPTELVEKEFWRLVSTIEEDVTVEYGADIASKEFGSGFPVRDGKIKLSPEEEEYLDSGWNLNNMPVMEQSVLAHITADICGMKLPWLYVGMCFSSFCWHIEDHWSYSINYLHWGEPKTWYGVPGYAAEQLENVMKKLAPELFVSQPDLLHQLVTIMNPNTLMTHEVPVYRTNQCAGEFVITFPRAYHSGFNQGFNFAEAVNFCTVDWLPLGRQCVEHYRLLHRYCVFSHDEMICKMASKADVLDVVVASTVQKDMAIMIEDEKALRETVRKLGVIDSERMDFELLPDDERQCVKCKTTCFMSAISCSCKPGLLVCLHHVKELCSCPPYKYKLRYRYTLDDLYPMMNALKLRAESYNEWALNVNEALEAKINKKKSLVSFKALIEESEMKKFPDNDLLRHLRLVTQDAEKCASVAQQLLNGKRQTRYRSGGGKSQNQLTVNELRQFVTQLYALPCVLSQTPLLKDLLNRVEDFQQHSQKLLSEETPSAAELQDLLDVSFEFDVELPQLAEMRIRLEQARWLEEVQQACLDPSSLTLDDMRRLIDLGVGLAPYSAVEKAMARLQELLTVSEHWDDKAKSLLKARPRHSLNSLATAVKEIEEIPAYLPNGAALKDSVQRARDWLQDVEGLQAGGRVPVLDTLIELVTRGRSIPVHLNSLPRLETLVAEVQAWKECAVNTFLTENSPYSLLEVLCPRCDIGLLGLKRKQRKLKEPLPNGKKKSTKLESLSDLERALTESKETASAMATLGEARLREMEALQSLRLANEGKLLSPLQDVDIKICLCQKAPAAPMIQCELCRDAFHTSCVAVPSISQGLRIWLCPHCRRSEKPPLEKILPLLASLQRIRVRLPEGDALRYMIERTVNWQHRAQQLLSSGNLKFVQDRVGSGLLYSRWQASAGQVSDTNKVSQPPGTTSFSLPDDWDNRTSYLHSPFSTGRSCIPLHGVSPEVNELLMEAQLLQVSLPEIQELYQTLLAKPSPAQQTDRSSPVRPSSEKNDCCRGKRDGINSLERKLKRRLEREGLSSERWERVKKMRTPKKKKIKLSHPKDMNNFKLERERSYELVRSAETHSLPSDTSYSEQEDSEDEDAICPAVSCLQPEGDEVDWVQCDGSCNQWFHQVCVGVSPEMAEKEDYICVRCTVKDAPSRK
How it was run: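 KDM5BDeltaAP (200nM final) preincubated 10 min with compound, then 12.5uM H3K4Me3, 25uM a-ketoglutarate, ascorbate, Fe(II), NAD+ and FDH added; 50mM HEPES pH 7.5, 0.01% Tween-20. NADH fluorescence (340/450 nm) change over 30 min, room temperature.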

| Structure (SMILES) | activity, negative = inhibition |
| --- | --- |
| O=[N+]([O-])c1ccc(-c2nc(-c3ccc(F)cc3)c(-c3ccncc3)[nH]2)cc1 | -17.6% (inactive) |
| Cn1cnc2c(NCc3ccccc3)nc(NCCO)nc21 | -5.69% (inactive) |
| C[N+](C)(C)CCO | 1.03% (inactive) |
| Cc1nn(-c2ccccc2)c(C)c1/C=N/N1CCN(Cc2ccccc2)CC1 | -5.05% (inactive) |
| CCN(CC)CCNC(=O)c1ccc(NS(C)(=O)=O)cc1 | -2.41% (inactive) |
| COC(=O)C1=CO[C@@H](O)[C@@H]2C(CO)=CC[C@H]12 | -10.1% (inactive) |
| N[C@@H](Cn1ccc(=O)c(O)c1)C(=O)O | 2.65% (inactive) |
| NC(N)=NCCCCN=C(N)N | -7.39% (inactive) |
